Bioassay records deposited in PubChem BioAssay by National Center for Advancing Translational Sciences (NCATS).
DT40 TDP1 CPT = growth inhibition of DT40 Tdp1-/-;hTDP1 cells with camptothecin (screen for TDP1 inhibitors). chicken DT40 Tdp1-/-;hTDP1 cells + 20 nM CPT, ATP luminescence, 48 h. Potency, µM (highest dose often 46.2 µM), for inactives: top-dose activity change, negative = growth inhibition, most hits filed as inhibitors. 420,000 compounds, 12% hits. AID 686979; further: potency means the concentration at half of the fitted maximal effect; nearly all actives have a fitted effect of over 55% in size
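Cell growth measured by CellTiter-Glo luminescence after a minimum 48 h, 37 C compound exposure with 20 nM CPT in Tdp1-knockout DT40 cells stably expressing hTDP1, seeded 400/well; qHTS titration format.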
IL1B secr inh = blocks inflammasome-driven IL-1 beta release | activity change, % at 57.5 µM | AID 743279 | THP-1 LPS/ATP IL-1B secretion, AlphaLISA, 16 h; active compounds read low | 360,000 compounds, 4.7% hits; in the data active means activity change below about -50%; inconclusive means mostly about -30% to -49%
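Secreted IL-1B measured by AlphaLISA bead assay after 16 h compound exposure of THP-1 cells; compounds (final up to 57.5 uM) added 1 h before LPS (250 ng/mL) and ATP (1.25 mM) stimulation; lower signal means less secretion.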
HT1080 IDH1KD tx = toxicity to HT-1080 IDH1 knockdown cells (counter line) | HT-1080 IDH1 knockdown viability, ATP luminescence, 48 h | 360,000 compounds, 2% hits | AID 686971 | Potency, µM (top dose mostly 46.1 µM), for the others: at the top dose activity, negative = toxicity, hits mostly cytotoxic;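 further: potency means the concentration at half of the fitted maximal effect; 0% = DMSO wells and -100% = cell-free medium wells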
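Using the IDH1-knockdown HT-1080 line run in the same batch and compound series as the NT line, viability after 48 h at 37 °C was determined by CellTiter-Glo luminescence and expressed as % activity.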
HT1080NT lethal = kills 2HG-producing HT-1080-NT fibrosarcoma cells; HT-1080-NT fibrosarcoma viability, CellTiter-Glo ATP luminescence, 48 h; Potency, µM (titrated, usually from 46.1 µM), for inactives: at the top dose activity, negative = less viability, most hits filed as cytotoxic; 360,000 compounds, 1.6% hits;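 further: NT is the 2HG producing partner of a matched IDH1 knockdown line; potency means the concentration at half of the fitted maximal effect; 0% = DMSO-treated cells and -100% = media-only wells without cells; nearly all actives have a fitted effect of over 55% in size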
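Viability by CellTiter-Glo luminescence after 48 h compound exposure at 37C of HT-1080-NT cells (750/well, RPMI, 5% FBS). % activity scaled between DMSO wells and medium-only wells, then curve-fitted and categorized by curve class.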
12-LOX inh = blocks human arachidonate 12S-lipoxygenase; P18054; purified 12hLO, xylenol orange hydroperoxide absorbance; Potency, µM (top dose mostly 108 µM), for the others: at the top dose activity change, negative = inhibition, usual class: inhibitors; 580,000 compounds, 1.1% hits; further: potency means the concentration at half of the fitted maximal effect
Target sequence (P18054 whole entry, looked up): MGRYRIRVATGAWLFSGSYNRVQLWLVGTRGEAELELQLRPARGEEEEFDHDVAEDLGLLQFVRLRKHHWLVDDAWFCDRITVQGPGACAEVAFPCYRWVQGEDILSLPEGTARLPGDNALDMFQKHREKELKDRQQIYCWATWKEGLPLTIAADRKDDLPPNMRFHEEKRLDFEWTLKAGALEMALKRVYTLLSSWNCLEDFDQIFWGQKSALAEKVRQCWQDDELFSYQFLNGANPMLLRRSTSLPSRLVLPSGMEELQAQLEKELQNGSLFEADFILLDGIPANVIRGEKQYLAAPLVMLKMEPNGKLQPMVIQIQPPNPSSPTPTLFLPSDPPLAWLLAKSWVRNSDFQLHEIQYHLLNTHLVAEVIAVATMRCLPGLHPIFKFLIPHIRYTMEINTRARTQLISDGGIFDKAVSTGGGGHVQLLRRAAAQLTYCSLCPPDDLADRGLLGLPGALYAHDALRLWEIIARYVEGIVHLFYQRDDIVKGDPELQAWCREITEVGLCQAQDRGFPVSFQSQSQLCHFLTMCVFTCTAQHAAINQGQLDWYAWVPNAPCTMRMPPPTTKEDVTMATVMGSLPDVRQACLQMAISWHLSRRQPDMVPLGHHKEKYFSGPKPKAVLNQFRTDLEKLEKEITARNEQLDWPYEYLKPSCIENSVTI
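Hydroperoxide product was detected by ferrous iron/xylenol orange as the 573 to 405 nm absorbance ratio. Arachidonic acid at 40 uM (final) was turned over for 30 min at room temperature by 150 nM human 12hLO, pH 7.0 Hepes buffer, after 15 min compound preincubation.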
TDP1 cell noCPT = qHTS for Inhibitors of human tyrosyl-DNA phosphodiesterase 1 (TDP1): qHTS in cells in absence of CPT; DT40 Tdp1-/- hTDP1 cells, no CPT, ATP luminescence, 48 h; Potency, µM (highest dose often 46.2 µM), inactives show at the highest dose activity change, negative = growth inhibition, hits mostly inhibitors; 420,000 compounds, 15% hits; AID 686978, 2013; further: potency means the concentration at half of the fitted maximal effect; nearly all actives have a fitted effect of over 55% in size
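No-CPT arm: Tdp1-/-;hTDP1 DT40 cells (400/well) plus compounds, incubated ≥48 hr at 37 °C. Readout CellTiter-Glo luminescence.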
* hit, by the source's call; i = inactive; u = inconclusive; x = no result given; [ ] = another dose, or the depositor's remark. The full list was thinned out, with hits kept by preference. Unless noted, the call rests on the fitted dose curve; in most records, active means well fitted curve in the direction sought with a large enough effect; inconclusive means small, poorly fitted or top-dose-only effect, or another doubt; inactive means no such curve, though single readings can be large; an effect the other way counts as inactive or inconclusive. Unless noted, on the % scale 0 is the no-effect control and ±100 the full control effect.

SMILES	DT40 TDP1 CPT	IL1B secr inh	HT1080 IDH1KD tx	HT1080NT lethal	12-LOX inh	TDP1 cell noCPT
CCOc1ccccc1N(CC(=O)Nc1ccc(OC)cc1)S(=O)(=O)c1ccccc1	u	10	-2%	-3%	-4%	u
CCCNC(=O)c1ccccc1NC(=O)c1ccc2c(c1)NC(=O)C(C)S2 (configuration not stated)	10µM*	-23	9.2µM*	-30%	-1%	6.5µM*
O=C(C[C@H]1C[C@H](C(=O)N2CCOCC2)[C@@]2(CCC3CCCC3)c3[nH]c4ccc(Cl)cc4c3CCN2C1=O)NCCN1CCOCC1	u	-2	7%	8%	-8%	u
COc1ccc(C(=O)NC2CCCC2)cc1OC	x	x	x	x	13%	x
Cn1c(=O)c2sc(N3CCCC3)nc2n(CC(=O)NC(C)(C)C)c1=O	x	x	x	x	-18%	x
Cc1ccc(Cl)cc1Nc1nc(N2CCOCC2)nc(N2CCOCC2)n1	u	-54*	1%	-1%	0%	u
Cc1cccc2sc(N(CCCN(C)C)C(=O)c3cccc(F)c3)nc12	x	x	x	x	-30%	x
COCCCNC(=O)c1ccc2c(c1)N(Cc1ccccc1F)C(=O)c1ccccc1S2=O (configuration not stated)	-6%	x	x	x	0%	-14%
O=C(Nc1cccc(NC(=O)c2nccc3ccccc23)c1)c1ccco1	u	3	0%	1%	18%	10µM*
Cc1ccc(C2CC(c3cccs3)=NN2C(=O)CSC2=NN3CCCC(=O)N=C3S2)cc1 (configuration not stated)	13µM*	-18	-3%	-4%	-5%[57.4 µM]	u
Cc1ccc(-c2ncn(-c3ccc(Nc4nccc(-c5cccc(N6CCOCC6)c5)n4)cc3)n2)cn1	x	x	x	x	-4%[57.4 µM]	x
COc1ccc(-c2cc(=O)n(CCC#N)[nH]2)cc1	u	6	-13%	-10%	0%	23µM*
CCOc1ccccc1NC(=O)CN1C(=O)COc2ccccc21	0%	-8	7%	-1%	0%	-6%
Cc1cccc2sc(NNC(=O)c3ccc(S(=O)(=O)N4CCCC(C)C4)cc3)nc12 (configuration not stated)	4.1µM*	135	21µM*	u	u	3.7µM*
Cc1cc(=O)[nH]c(N=N/C(=N/Nc2ccc(O)cc2)c2ccccc2)n1	5.8µM*	112	u	-19%	0%	6.5µM*
COc1ccc(CCC(C)NCc2cc(OC)cc(OC)c2)cc1 (configuration not stated)	u	-17	-3%	1%	u	u
COc1ccc(-c2nc3ccccc3o2)cc1NC(=O)C(C)Oc1ccc(Cl)cc1Cl (configuration not stated)	u	x	x	x	-18%	23µM*
Cc1cccc2sc(N(CCCN(C)C)C(=O)c3sc4ccccc4c3Cl)nc12	16µM*	0	-14%	-8%	-27%	23µM*
O=C(Nc1cccc(-c2nc3ccccc3s2)c1)C1CCN(C(=O)c2ccco2)CC1	x	x	x	x	-7%	x
O=C(NCC1CCCO1)c1ccc(Oc2ccc([N+](=O)[O-])cc2)cc1 (configuration not stated)	u	-10	3%	u	-11%	23µM*
CC(C)Oc1ccc(C(=O)Nc2ccc(NC(=O)c3ccco3)c(Cl)c2)cc1	u	u	11%	13%	i	u
Cc1ccc(C)c(N2CCN(CCCNC(=O)c3cnn(-c4ccc(F)cc4)c3C3CCN(C(=O)OC(C)(C)C)CC3)CC2)c1	4.1µM*	x	x	x	u	3.3µM*
CCOc1ccc(CCNC(=O)Cn2c(-c3cccs3)cc3ccccc32)cc1	u	x	x	x	-5%	u
Cc1nc(-c2cccs2)c(CC(=O)N2CCc3ccccc3C2)s1	x	x	x	x	8.9µM*	x
